Where “and” joins values, the source holds several entries; their conditions need not be identical. Equal values may be shown once. Records with an inconclusive call do not appear. A call without a number means that no potency is given here. Some structures have more than one record in an assay (separate samples or runs), and their calls can disagree. Calls of active or inactive are those of the source. Calls follow the shape of the dose curve; as a rule, active = well fitted cell-killing curve with a large enough effect in the repeat runs; inconclusive = weak or mixed curves, or effect the other way; inactive = no such curve, though single readings can be large or run the other way.
Assay: qHTS assay to identify small molecule agonists of the farnesoid-X-receptor (FXR) signaling pathway - cell viability counter screen (AID 743218); also: nearly all actives have a fitted effect of over 45% in size
Details: FXR-bla HEK293T viability, CellTiter-Glo luminescence, 16 h; series mostly up to 62.6 µM
Source text: U.S. Tox21 Program National Center for Advancing Translational Sciences [NCATS] NIH Chemical Genomics Center [NCGC] U.S. Environmental Protection Agency [EPA] National Institutes of Environmental Health Sciences [NIEHS] National Toxicology Program [NTP] U.S. Food and Drug Administration [FDA] Tox21 Assay Overview: The farnesoid-X-receptor (FXR), a nuclear hormone receptor, is highly expressed in liver, intestine, kidney and adrenal cortex. Natural ligands of FXR are the bile acids (Cholic acid, Chenodeoxy cholic acid etc). FXR is an important regulator of diverse metabolic pathways, including the bile acid homeostasis, lipid and glucose metabolisms. FXR regulates the expression of target genes by binding either as a monomer or as a heterodimer with the retinoid X receptor (RXR). Numerous studies have reported that FXR exerts protective function during cholestasis, diabetes, liver regeneration, and cancer. To identify compounds that activate FXR signaling, GeneBLAzer FXR-UAS-bla HEK 293T cell line (Invitrogen, Carlsbad, CA) containing a beta-lactamase reporter gene under the control of a UAS response element was used to screen the Tox21 10K compound library. The cytotoxicity of the Tox21 compound library against the FXR-bla cell line was tested in parallel by measuring the cell viability using CellTiter-Glo assay in the same wells.
Tox21 Assay Protocol Summary: FXR-bla cells were dispensed at 5000 cells/5uL/well in 1536-well black wall/clear bottom plates using a Multidrop Combi (Thermo Fisher Scientific, Waltham, MA) dispenser. After the assay plates were incubated at 37 C and 5% CO2 for 5 h, 23 nL of compounds dissolved in DMSO, positive controls or DMSO only was transferred to the assay plate by a Pintool station (Kalypsys, San Diego, CA). The assay plates were incubated at 37C for 16 h. After 1 uL of LiveBLAzerTM B/G FRET substrate was added using a Bioraptr Flying Reagent Dispenser (FRD) workstation (Beckman Coulter, Indianapolis, IN), the plates were incubated at room temperature for 2 h, and fluorescence intensity was measured by an Envision plate reader (PerkinElmer, Shelton, CT). For cell viability readout that measures cytotoxicity, 4uL/well of CellTiter-Glo reagent was added into the assay plates using a Bioraptr FRD. After 30 min incubation at room temperature, the luminescence intensity in the plates was measured using a ViewLux plate reader (PerkinElmer).
Potency is read from the fitted curve at half-maximal effect.

SMILES | Potency
CC1=CC2C3CC(C=C3C)C2C1 (stereo not given) | inactive
CCC(C)(O)CCCC(C)C (stereo not given) | inactive
Cc1cccc(C(=O)O)c1 | inactive
CC(C(=O)O)c1cccc(C(=O)c2ccccc2)c1 (stereo not given) | inactive
CCCCC(CC)COP(=O)(OCC(CC)CCCC)OCC(CC)CCCC (stereo not given) | inactive
CCC(C)CO (stereo not given) | inactive
Cc1cc2nc3c(=O)[nH]c(=O)nc-3n(C[C@H](O)[C@H](O)[C@H](O)CO)c2cc1C | inactive
CC(CCC(=O)O)(c1ccc(O)cc1)c1ccc(O)cc1 | inactive
CC(C)OC(=O)C(C)(C)Oc1ccc(C(=O)c2ccc(Cl)cc2)cc1 | inactive
CCOC(=O)C(C#N)=C(c1ccccc1)c1ccccc1 | inactive
CCCCC(CC)COC(=O)c1ccc(N(C)C)cc1 (stereo not given) | inactive
CCCCNS(=O)(=O)c1ccccc1 | inactive
CCC(C)OC(=O)c1ccc(O)cc1 (stereo not given) | inactive
CCCCC/C=C/C=C/C=O | inactive
O=P(O)(O)O | inactive
Brc1cc(Oc2cc(Br)c(Br)c(Br)c2Br)c(Br)c(Br)c1Br | inactive
CCCCOCCOCCO | inactive
CC(=O)C1(C)CC2=C(CCCC2(C)C)CC1C (stereo not given) | inactive
COc1cc([C@@H]2c3cc4c(cc3[C@H](O)[C@H]3COC(=O)[C@H]23)OCO4)cc(OC)c1OC | inactive
NNc1ccc(C(=O)O)cc1 | inactive

SMILES | Potency
NC=O | inactive
O=CCCCC=O | inactive
CN(C)C(=N)N=C(N)N | inactive
Nc1ncn([C@@H]2O[C@H](CO)[C@@H](O)[C@H]2O)c(=O)n1 | inactive
CC(C)OC=O | inactive
Nc1ccc(S(=O)(=O)Nc2cnc3ccccc3n2)cc1 | inactive
O=C(Nc1ccc(Cl)cc1)Nc1ccc(Cl)c(Cl)c1 | inactive and 2.66 µM (active)
COC(=O)C1=C(C)NC(C)=C(C(=O)OCCN(C)Cc2ccccc2)C1c1cccc([N+](=O)[O-])c1 (stereo not given) | 24.4 µM (active) and 29.8 µM (active)
Cc1ccc(C)c(O)c1C | inactive
Cc1c(C(N)=O)cc([N+](=O)[O-])cc1[N+](=O)[O-] | inactive
COC(=O)c1ccccc1 | inactive
O=C(/C=C/c1ccccc1)OCc1ccccc1 | inactive
O=[N+]([O-])c1ccc2c(c1)Cc1ccccc1-2 | inactive
O=C(O)c1ccccc1Nc1cccc(C(F)(F)F)c1 | inactive
CC(C)=CCC/C(C)=C\CO | inactive
c1ccc2sc(SSN3CCOCC3)nc2c1 | inactive
OC1CCCCCCCCCCC1 | inactive
CC(C)Oc1ccc2c(=O)c(-c3ccccc3)coc2c1 | inactive
O=C(/C=C/C=C/c1ccc2c(c1)OCO2)N1CCCCC1 | inactive
C[Si](C)(C)O[Si](C)(C)C | inactive
